Data: the OligoGym collection

Target: PRAMEF6
Assay: pooled miR-30 sensor sort-seq; sequence = guide strand
Settings: shRNA
Further: reference of the scale not given here.

| Sequence | sensor-assay potency score (higher = more potent) |
| --- | --- |
| TTTTGGAGGCAGCACAGCTTGA | -1.46 |
| TATTGTGAGGACCTTTAACGAG | -1.02 |
| TTGGAGGCAGCACAGCTTGAGG | -1.39 |
| ATCAGCATCATAACTCTCCCGG | -0.511 |
| TACAGCTCCACGCATAAGTTTT | -1.43 |
| TCAGCATCATAACTCTCCCGGG | -0.662 |
| TTAGTTATTGTGAGGACCTTTA | -0.654 |
| TTGGACAGTCCTGCACTGGTGT | -0.525 |
| TTGGGTAAGCAGTGCATCCAGC | -0.474 |

Target: PRB2
Assay: as above
Settings: shRNA

| Sequence | sensor-assay potency score (higher = more potent) |
| --- | --- |
| AGGAGATCGAGAACTTCGGGAC | -1.14 |
| TTGAGGATTGTTGCCTTCTTGT | -0.928 |
| TTGTTGTCTCCTTGTGGGGGTG | -1.06 |
| TTGAGGCTGGTTGCCTCCTTGT | -1.75 |
| TTCGGGACTTGCTGCCTCCTTG | -0.944 |
| ACTTGTTGTCTCCTTGTGGGGG | -0.828 |
| TTTGGGACTTGTTGTCTCCTTG | -0.1 |
| GAGGAGATCGAGAACTTCGGGA | -0.989 |
